This is an account of results in PMC5540273 (PLoS ONE, 2017).

Among the test systems are PIK3CG; PIKFYVE; PIM1; PIM2; PIM3; PIP5K1A; PIP5K1C; PIP5K2B; PKMYT1; PKN1; PKN2; PLK1; PLK2; PLK3; PLK4; PRKCD.
Conditions in all cases: concentration: 1 μM, replicates: in singlicate; n = 1
The next test deals with T1, PIK4CB.
T1 construct: gene PI4KB

The subject of another test is T2, PIP5K2C.
T2 construct: gene PIP4K2C

For the next test, the system named is T3, PKAC-alpha.
T3 construct: gene PRKACA

Another test has as its system T4, PKAC-beta.
T4 construct: gene PRKACB
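Further: KINOMEscan kinase panel screen.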

Take `COc1cc(OC)cc(-c2cc3cnc(N)nc3nc2NC(=O)NC(C)(C)C)c1`: the “%Inh” value in the test with PIK3CG is on record as 5%; with PIK4CB it was 0%; with PIKFYVE it was 44%; in the test on PIM1, 0%; in the test with PIM2, 0%; in the test with PIM3, 0%. Moreover, the “%Inh” value with PIP5K1A is 37%; with PIP5K1C, 0%; in the test with PIP5K2B, 0%; with PIP5K2C, 0%; with PKAC-alpha, 0%; with PKAC-beta it was 0%. Further, the “%Inh” value is recorded as 0% in the test with PKMYT1; 0% in the test with PKN1; 22% with PKN2; 0% in the test on PLK1; 0% with PLK2; 0% in the test with PLK3. Besides, the “%Inh” value in the test with PLK4 and with PRKCD was 0% in each case.

For `CC(C)(C)c1ccc(C(=O)Nc2cn3cc(-c4ccccc4)ccc3n2)cc1`, the “%Inh” value with PIK3CG is 0%; in the test on PIK4CB, 0%; in the test on PIKFYVE, 27%; in the test with PIM1 it was 30%; with PIM2, 0%; with PIM3, 19%. Also, the “%Inh” value with PIP5K1A was 0%; in the test with PIP5K1C it was 32%; in the test on PIP5K2B it was 6%; in the test on PIP5K2C it was 54%; with PKAC-alpha it was 0%; in the test with PKAC-beta, 7%. Moreover, the “%Inh” value with PKMYT1 is 0%; with PKN1, 0%; in the test on PKN2 it was 16%; in the test with PLK1, 0%; with PLK2, 0%; in the test with PLK3, 13%. In addition, the “%Inh” value is given as 40% in the test on PLK4 and 0% with PRKCD.

On to `Nc1nccc2scc(-c3ccc4c(c3)CCN4C(=O)Cc3ccccc3)c12` [GSK2576924], for which the “%Inh” value in the test on PIK3CG is recorded as 5%; with PIK4CB it was 20%; in the test with PIKFYVE, 0%; with PIM1 it was 20%; in the test on PIM2 it was 0%; with PIM3, 3%. The “%Inh” value came to 3% with PIP5K1A; 29% with PIP5K1C; 15% in the test on PIP5K2B; 13% in the test on PIP5K2C; 8% in the test with PKAC-alpha; 0% in the test on PKAC-beta. The “%Inh” value with PKMYT1 was 1%; with PKN1 it was 0%; in the test on PKN2 it was 0%; in the test on PLK1 it was 6%; in the test on PLK2, 1%; with PLK3, 0%. Besides, the “%Inh” value was 6% with PLK4 and 0% in the test on PRKCD.

`Cl.NS(=O)(=O)c1cccc(Nc2cc(-c3ccc(F)cc3)n[nH]2)c1` [GW824645]: the “%Inh” value in the test on PIK3CG was determined as 0%; in the test with PIK4CB it was 26%; in the test on PIKFYVE it was 0%; in the test on PIM1 it was 0%; in the test with PIM2, 8%; in the test with PIM3, 0%. The “%Inh” value came out at 3% in the test on PIP5K1A; 59% with PIP5K1C; 0% in the test with PIP5K2B; 0% with PIP5K2C; 7% in the test on PKAC-alpha; 0% in the test on PKAC-beta. Further, the “%Inh” value in the test with PKMYT1 came to 0%; in the test on PKN1, 0%; in the test on PKN2, 0%; with PLK1 it was 0%; with PLK2, 20%; in the test on PLK3 it was 23%. For the same compound, the figures for the “%Inh” value with PLK4 and in the test on PRKCD were 10% and 5%, respectively.

Turning to `CN1C(=O)C(Nc2ccccc2)=C(c2ccccc2)C1=O` [SB-300079], the “%Inh” value in the test on PIK3CG was found to be 10%; with PIK4CB, 0%; with PIKFYVE, 9%; in the test with PIM1 it was 0%; in the test with PIM2, 0%; with PIM3 it was 0%. The “%Inh” value in the test on PIP5K1A is given as 42%; in the test on PIP5K1C, 23%; with PIP5K2B, 0%; in the test with PIP5K2C, 20%; with PKAC-alpha, 2%; with PKAC-beta it was 0%. For the same compound, the “%Inh” value in the test on PKMYT1 worked out at 2%; with PKN1, 0%; in the test on PKN2, 0%; in the test with PLK1, 4%; in the test with PLK2 it was 12%; with PLK3, 16%. Further, the “%Inh” value with PLK4 is on record as 0%; in the test with PRKCD, 7%.

`CCCNC(=O)Nc1ccc(Oc2ncnc3ccn(C)c23)cc1`: the “%Inh” value came to 12% in the test on PIK3CG; 0% in the test on PIK4CB; 0% with PIKFYVE; 0% in the test with PIM1; 5% with PIM2; 0% with PIM3. In addition, the “%Inh” value in the test with PIP5K1A was found to be 0%; with PIP5K1C, 17%; in the test on PIP5K2B it was 47%; in the test with PIP5K2C, 27%; with PKAC-alpha, 0%; in the test on PKAC-beta, 0%. The “%Inh” value in the test with PKMYT1 was 0%; in the test with PKN1, 0%; with PKN2 it was 0%; with PLK1 it was 0%; in the test on PLK2, 28%; in the test on PLK3 it was 15%. Moreover, the “%Inh” value in the test with PLK4 came to 18%; in the test with PRKCD it was 33%.

Turning to `Cc1nc(N(C)[C@H]2CN(C(=O)CC#N)CC[C@H]2C)c2cc[nH]c2n1`, the “%Inh” value in the test with PIK3CG came to 0%; in the test on PIK4CB, 0%; in the test on PIKFYVE it was 2%; in the test with PIM1, 0%; in the test on PIM2, 0%; with PIM3, 0%. Besides, the “%Inh” value with PIP5K1A worked out at 0%; in the test with PIP5K1C, 0%; in the test on PIP5K2B, 0%; in the test on PIP5K2C it was 0%; with PKAC-alpha, 17%; in the test with PKAC-beta, 0%. Moreover, the “%Inh” value was determined as 4% in the test with PKMYT1; 0% in the test on PKN1; 12% in the test with PKN2; 0% with PLK1; 5% with PLK2; 0% with PLK3. In addition, the “%Inh” value in the test on PLK4 amounted to 0%; in the test with PRKCD, 2%.

`CN(C)c1cc(-c2ccc3c(N)n[nH]c3c2)nc(N)n1` [GSK2219329]: the “%Inh” value in the test with PIK3CG is listed as 0%; in the test on PIK4CB it was 0%; in the test on PIKFYVE, 0%; in the test on PIM1, 14%; in the test on PIM2, 0%; in the test with PIM3, 0%. Also, the “%Inh” value worked out at 0% with PIP5K1A; 19% in the test on PIP5K1C; 0% in the test with PIP5K2B; 0% in the test with PIP5K2C; 32% in the test on PKAC-alpha; 0% with PKAC-beta. In addition, the “%Inh” value in the test with PKMYT1, in the test with PKN1, in the test with PKN2, in the test on PLK1, in the test with PLK2 and with PLK3 was 0% throughout. Further, the “%Inh” value with PLK4 and in the test on PRKCD was 0% in each case.

Regarding `O=C(Nc1n[nH]c2nc(-c3ccccc3)c(Br)cc12)C1CC1` [SB-708998], the “%Inh” value is recorded as 0% with PIK3CG; 0% in the test with PIK4CB; 0% with PIKFYVE; 4% with PIM1; 0% in the test on PIM2; 0% in the test with PIM3. Moreover, the “%Inh” value in the test on PIP5K1A was found to be 0%; in the test on PIP5K1C it was 14%; in the test on PIP5K2B, 33%; in the test on PIP5K2C it was 0%; in the test with PKAC-alpha, 0%; with PKAC-beta, 2%. Further, the “%Inh” value in the test with PKMYT1 is 8%; in the test with PKN1 it was 21%; in the test with PKN2, 0%; with PLK1, 10%; with PLK2, 0%; with PLK3, 0%. In addition, the figures for the “%Inh” value with PLK4 and in the test on PRKCD were 2% and 0%, respectively.

Consider `COc1ccc(-c2cc3c(C)nc(N)nc3n([C@H]3CC[C@H](O)CC3)c2=O)cn1`, for which the “%Inh” value worked out at 100% with PIK3CG; 93.9% in the test on PIK4CB; 45% in the test with PIKFYVE; 5% in the test on PIM1; 0% in the test with PIM2; 6% in the test with PIM3. Besides, the “%Inh” value in the test with PIP5K1A came to 2%; in the test with PIP5K1C it was 0%; with PIP5K2B it was 2%; in the test on PIP5K2C, 38%; with PKAC-alpha it was 0%; in the test on PKAC-beta it was 0%. Besides, the “%Inh” value in the test on PKMYT1 worked out at 32%; in the test with PKN1, 0%; in the test with PKN2 it was 10%; in the test on PLK1, 0%; in the test with PLK2, 0%; with PLK3, 0%. The “%Inh” value with PLK4 and with PRKCD was 0% each time.
